Source: PubChem BioAssay (NCI)
Compounds without any hit were thinned out: in the full panel of roughly 83,000, 20% have a hit.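 Method: cells in 96-well plates; compound added at one concentration; 48 h incubation; percent growth measured; values under 10 scored active.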 Active and inactive are the calls of the source.

Tested on: LOX IMVI melanoma
Test: NCI-60 one-dose screen, 48 h (100 = growth as untreated, 0 = no growth, -100 = all killed)
Conditions: 10 µM unless noted

For Cn1cc(-c2csc(-c3c[nH]c4ccccc34)n2)c2cnccc21, which growth is on record?
Its growth is -84.9% (active).

CCOC(=O)C#Cc1c(C(=O)OCC)nnn1Cc1ccc([N+](=O)[O-])cc1 was tested. Which growth did it give?
Its growth is -0.0172% (active).

How did the growth turn out when CCn1cc(C(=O)O)c(=O)c2cc(F)c(N3CCN(CC(=O)Nc4ccc(S(=O)(=O)Nc5nccc(C)n5)cc4)C(C)C3)c(F)c21 (stereo not given) was run?
Its growth is 95.6% (inactive).

With C=C1C(=O)O[C@H]2[C@H]1CC/C(COC(=O)/C=C\C(=O)NCc1ccc(Cn3c(=O)sn(CCI)c3=O)cc1)=C\CC[C@@]1(C)O[C@@H]21 as the compound, how does the growth read?
Its growth is 14% (inactive).

Which growth does the source give for CC1CN(S(=O)(=O)c2oc(-c3ccc(Cl)cc3)nc2C#N)CC(C)O1 (stereo not given) here?
The growth was 8.2% (active).

For Cc1ccc(C)n1-c1ccccc1-n1c(C)ccc1C, which growth is on record?
The growth was 90.9% (inactive).

How did the growth turn out when CCCCCCC12CCC(=O)N1CCc1cncn12 (stereo not given) was run?
Its growth is 102% (inactive).

With CNC(=O)c1[nH]cc(-c2ccc(OC)cc2)c1-c1cc(OC)c2c(c1OC)OCO2 as the compound, how does the growth read?
The growth was 96.5% (inactive).

Which growth does the source give for C#Cc1c2c(c(OC)c3c1OCO3)[C@H]([C@H]1OC(=O)c3c1ccc(OC)c3OC)N(C)CC2 here?
The growth was 79.7% (inactive).

C=CCc1c(O)c(C(=O)/C=C/c2ccccc2)c(OC)c2ccoc12 was tested. Which growth did it give?
The growth was 35.2% (inactive).

How did the growth turn out when O=S(=O)(Nc1ccc(F)cc1F)c1ccc(-c2cnc(C3CC3)o2)cc1 was run?
Its growth is 41.5% (inactive).

CN1CCN(c2cc(Nc3cc(C4CC4)[nH]n3)nc(Nc3ccc(CC(=O)NCc4cccc(F)c4)cc3)n2)CC1 was tested. Which growth did it give?
Its growth is -28.4% (active).

CC(C)(C)[Si](C)(C)OC1[C@@H](CNC(=O)NC(=O)NC(N)=O)O[C@@H](n2cnc3c(NC(=O)Nc4ccccc4)ncnc32)[C@H]1O[Si](C)(C)C(C)(C)C (stereo not given in full) was tested. Which growth did it give?
The growth was 56% (inactive).

For COc1ccc(OC)c(-c2nc(SCC(=O)c3ccc(C#N)cc3)[nH]c(=O)c2C#N)c1, which growth is on record?
The growth was 94.7% (inactive).

For COc1ccc(C(C)=O)cc1S(=O)(=O)Nc1c(N)nc(SC)[nH]c1=O, which growth is on record?
The growth was 96.3% (inactive).

With CCOC(=O)C1=C(N)Oc2c(sc3c(F)cccc23)C1c1ccc(O)cc1 (stereo not given) as the compound, how does the growth read?
The growth was 36.4% (inactive).

With CCNCCNc1cc(-c2ccc(C(F)(F)F)cc2)c(C#N)c2nc3ccccc3n12 as the compound, how does the growth read?
The growth was -95.4% (active).

Cn1cc(-c2ccc3nc(-c4ccc(CC(=O)ONc5cc(C(C)(C)C)on5)cc4)cnc3c2)cn1 was tested. Which growth did it give?
The growth was 30.5% (inactive).

With Cn1cc(C(=O)c2nc(-c3c[nH]c4ccccc34)no2)c2cc(F)ccc21 as the compound, how does the growth read?
The growth was 39.5% (inactive).

How did the growth turn out when COc1ccc(CNc2c3ccccc3nc3ccccc23)cc1 was run?
The growth was 20.9% (inactive).

O=[N+]([O-])c1cccc(-c2nc3cc4nc5ccccc5[nH]c4cc3n2)c1 was tested. Which growth did it give?
Its growth is 99.8% (inactive).

Which growth does the source give for COc1c(C(=O)Nc2ccc(C)c(Br)c2)ccc2ccccc12 here?
The growth was 95.1% (inactive).

O=C1C(Cl)=C(NCCCCCCNC2=C(Cl)C(=O)c3ccccc3C2=O)C(=O)c2ccccc21 was tested. Which growth did it give?
The growth was 36.3% (inactive).

For O=C1c2c(c3c4ccccc4[nH]c3c3ccc4ccccc4c23)C(=O)N1CCN1CCNCC1, which growth is on record?
The growth was -87.2% (active).

How did the growth turn out when COc1ccccc1CNc1c2ccccc2nc2ccccc12 was run?
Its growth is 18.9% (inactive).
